Screening results from PubChem.
BRCA1 expr up – activators of BRCA1 expression; MCF7-BRCA1-FFLuc reporter, luminescence, 48 h; response scale: scaled: vehicle 0%, 10 µM genistein 100%; Potency, µM (titrated, usually from 46.1 µM), actives largely listed as activators; 1.1% of 380,000 active; AID 624202; also: nearly all actives have a fitted effect of over 80% in size
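Quantitative HTS in MCF7 cells stably reporting BRCA1 expression via firefly luciferase. Compound treatment lasts 48 h at 37 °C in phenol-red free MEM. Activation is expressed relative to genistein at 10 microM and DMSO.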
IL2 activator – activates IL-2 in a cell-based reporter assay | AID 652025 | activation, % (series mostly up to about 46 µM) | IL-2 activation reporter assay, cell-based qHTS; stimulated with anti-CD3/CD4/CD28 beads; in transgenic mouse T cells | 0.065% of 360,000 active; in the data active = activation above about 50%; inconclusive = mostly about 30% to 49%
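Unstimulated transgenic mouse T cells; 60-min compound exposure; bead-based TCR/CD4/CD28 stimulation; 18 h culture, 37 degrees C; dual fluorescence (EGFP, DsRed) plate cytometry.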
Nrf2 ARE act – activators of Nrf2 (ARE) signaling; AREc32 ARE-luciferase reporter (MCF7-derived line), luminescence, 24 h; Potency, µM (doses to about 46.1 µM), most hits filed as activators; 0.31% of 410,000 active; also: nearly all actives have a fitted effect of over 65% in size
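Quantitative high-throughput format: AREc32 reporter cells, 1000 per well, received compound by pin transfer and were incubated 24 hr at 37 deg C, 5% CO2, before Steady-Glo luminescence detection.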
ELG1 DNA repair – inhibitors of ELG1-dependent DNA repair in HEK293T cells; Potency, µM (doses to about 46.1 µM), most hits filed as inhibitors; HEK293T ELG1-luciferase reporter, luminescence, 16 h; DNA damage induced by 5-fluorouridine; 2.3% of 330,000 active; AID 504467; also: nearly all actives have a fitted effect of over 55% in size
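Cells (2,000 per well) received 5-fluorouridine plus test compound or DMSO and were incubated 16 hr at 37 °C, 5% CO2. Luciferase activity was read by luminescence 30 min after ONE-Glo addition; signal suppression marked inhibition of damage-induced ELG1 function.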
Each line names hits and unclear results; the compound was inactive in the other large screens. This is a sample that favours compounds with a hit; in the whole collection about 3.1% have one here. Unless noted, calls follow the shape of the dose curve; as a rule, active = well fitted curve in the direction sought with a large enough effect; inconclusive = small, poorly fitted or top-dose-only effect, or another doubt; inactive = no such curve, though single readings can be large; an effect the other way counts as inactive or inconclusive.

COc1cccc(-c2csc(N3CCN(C(=O)Nc4ccc(Cl)cc4)CC3)n2)c1	ELG1 DNA repair inconclusive
O=C(NCC(=O)N1CCN(C/C=C/c2ccccc2)CC1)c1ccc(OC(F)F)cc1	ELG1 DNA repair inconclusive
O=[N+]([O-])c1ccccc1/C=C/c1ccnc2ccccc12	none (no result: IL2 activator, Nrf2 ARE act, ELG1 DNA repair)
CC(=O)c1ccc(N2C(=O)Nc3ccccc3S2(=O)=O)cc1	none (no result: IL2 activator, ELG1 DNA repair)
Fc1cccc(Cl)c1Cn1c(-c2cccs2)nc2ccccc21	none (no result: BRCA1 expr up, IL2 activator, ELG1 DNA repair)
COc1ccc(CCNC(=O)COc2ncnc3cc([N+](=O)[O-])ccc23)cc1	none
O=C(Cc1ccccc1)Nc1ccc(NC(=O)c2ccco2)nc1	BRCA1 expr up 5.62µM, ELG1 DNA repair inconclusive
CC(C)c1ccc(NC(=O)CN2C=NS(=O)(=O)c3ccccc32)cc1	none (no result: BRCA1 expr up, IL2 activator, ELG1 DNA repair)
COc1ccc(-c2nn(-c3ccccc3)cc2/C=C/C(=O)NCCCn2ccnc2)cc1OC	ELG1 DNA repair 16µM
COc1ccccc1NC(=O)CN1CCCCCC1	none
C[C@H](CO)N1C[C@H](C)[C@@H](CN(C)S(=O)(=O)c2ccc(F)cc2)Oc2ccc(NC(=O)Nc3ccccc3)cc2C1=O	ELG1 DNA repair 23µM
CCCCOc1ccc(CC(=O)N(C)OC)cc1	none (no result: IL2 activator, Nrf2 ARE act, ELG1 DNA repair)
CCCNC(=O)c1ccc(-c2nc(CS(=O)(=O)c3ccc(C)cc3)c(C)o2)cc1	none (no result: BRCA1 expr up, IL2 activator, ELG1 DNA repair)
CS(=O)(=O)N1CCN(c2nnc(-c3ccccc3)c3ccccc23)CC1	none
COc1ccc(CC(=O)N/N=C(\C)c2cccnc2)cc1	ELG1 DNA repair inconclusive
CC(C)(C)OC(=O)N1CCC(c2c(C(=O)N3CCN(c4ccccn4)CC3)cnn2-c2cccc(F)c2)CC1	none (no result: BRCA1 expr up, IL2 activator, ELG1 DNA repair)
Cc1nn(C)c2c1c(-c1ccccc1)cc(=O)n2CC(=O)NC(C)c1ccccc1 (stereo unspecified)	none (no result: BRCA1 expr up, IL2 activator, ELG1 DNA repair)
Cc1c([N+](=O)[O-])cc(C(=O)Nc2ccc(Cc3ccncc3)cc2)cc1[N+](=O)[O-]	ELG1 DNA repair 10µM
COc1cccc(-c2cc(C(=O)Nc3cc(Cl)ccc3O)on2)c1	Nrf2 ARE act 7.94µM (no result: BRCA1 expr up, IL2 activator, ELG1 DNA repair)
Cc1cccc(/C=N/N2CCN(c3ccccc3)CC2)c1	BRCA1 expr up inconclusive, ELG1 DNA repair inconclusive
Cc1cccc(C(=O)Nc2nnc(S(=O)(=O)N(C)c3ccccc3C)s2)c1	none (no result: BRCA1 expr up, IL2 activator, ELG1 DNA repair)
Cc1cccc(/C=C/C(=O)c2cc(Br)ccc(=O)c2O)c1	Nrf2 ARE act 22µM, ELG1 DNA repair inconclusive
COc1cccc(-c2nc(CS(=O)(=O)CC(=O)NCCc3cc(OC)ccc3OC)c(C)o2)c1	ELG1 DNA repair 21µM
CCOC(=O)c1cc(-c2ccc(F)cc2)n(CCC(=O)NCc2ccc(C)cc2)c1C	none (no result: BRCA1 expr up, IL2 activator, ELG1 DNA repair)
O=C(O)CNc1ccccc1C(=O)O	ELG1 DNA repair 21µM
c1coc(-c2nc3cc4ccccc4cc3nc2-c2ccco2)c1	none (no result: IL2 activator, Nrf2 ARE act, ELG1 DNA repair)
O=[N+]([O-])c1ccc(-c2c(O)c3ccccc3c3nc4ccccc4nc23)cc1	ELG1 DNA repair 23µM
NC(=O)c1c(NC(=O)C2COc3ccccc3O2)sc2c1CCN(Cc1ccccc1)C2 (stereo unspecified)	IL2 activator 400.7
COc1ccccc1CNC(=O)C1CCC(CNS(=O)(=O)c2ccc3c(c2)CCCC(=O)N3)CC1 (stereo unspecified)	none (no result: IL2 activator, ELG1 DNA repair)
O=C(c1ccc(Cl)c(S(=O)(=O)N2CCCC2)c1)N1CCN(c2ccccc2)CC1	ELG1 DNA repair 16µM
Oc1ccc(-c2csc(Nc3ncccn3)n2)cc1	BRCA1 expr up inconclusive, ELG1 DNA repair inconclusive
O=C(CN1C(=O)C2CCCCN2c2ccc(C(=O)N3CCCC3)cc21)NCc1ccc(F)cc1 (stereo unspecified)	none (no result: BRCA1 expr up, IL2 activator, ELG1 DNA repair)
O=C(O)C1C2CC(C(Br)C2Br)C1C(=O)O (stereo unspecified)	none (no result: ELG1 DNA repair)
CN(C)c1cccc(C(=O)Nc2ccc(N3CCOCC3)cc2)c1	BRCA1 expr up 11µM, ELG1 DNA repair inconclusive
COCCn1c(SCC(=O)N2CC(C)OC(C)C2)nc2c([nH]c3ccccc32)c1=O (stereo unspecified)	none
CN(C)CCCNc1cc(N2CCN(C3CCCCC3)CC2)c2noc3c2c1C(=O)c1ccccc1-3	none (no result: BRCA1 expr up, IL2 activator, ELG1 DNA repair)
CN(c1cccc(NC(=O)CN(c2ccc(Cl)c(Cl)c2)S(=O)(=O)c2ccccc2)c1)S(C)(=O)=O	ELG1 DNA repair 16µM
COc1ccc(OC)c(NC(=O)c2nnn(Cc3ccc(Br)cc3F)c2N)c1	ELG1 DNA repair 21µM
CCOC(=O)c1cc2c(nc1N)CCCC2	none
O=C(Nc1ccc(-c2cn3ccsc3n2)cc1)c1ccc(F)c(S(=O)(=O)N2CCOCC2)c1	ELG1 DNA repair 16.4µM
COc1ccccc1-c1noc(CCCC(=O)Nc2cc(C)ccc2C)n1	none (no result: BRCA1 expr up, IL2 activator, ELG1 DNA repair)
C/C(=N\NC(=O)COc1ccccc1[N+](=O)[O-])c1cccc(NC(=O)c2ccncc2)c1	ELG1 DNA repair 9.2µM
CN(C)C(=O)CSc1nnc(C23CC4CC(CC(C4)C2)C3)o1	BRCA1 expr up 10µM, ELG1 DNA repair inconclusive
N#Cc1c(N)nc(SCc2ccncc2)c(C#N)c1-c1cccs1	ELG1 DNA repair 5.17µM
CCOC(=O)c1nc(Nc2ccc(Nc3ccccc3)cc2)c2ccccc2n1	ELG1 DNA repair 7.3µM
COCCNc1c(-c2cc3ccc(C)c(C)c3[nH]c2=O)nc2ccccn12	BRCA1 expr up 2.2µM, ELG1 DNA repair inconclusive
Cc1ccc(/C=C/C(=O)Nc2ncc(C)s2)o1	BRCA1 expr up 3.2µM, ELG1 DNA repair inconclusive
Cc1ccc(NC(=O)N(Cc2cccs2)Cc2cc3cc4c(cc3[nH]c2=O)OCO4)cc1	ELG1 DNA repair 20.6µM (no result: BRCA1 expr up, IL2 activator, Nrf2 ARE act)
O=C(COC(=O)COc1ccc(Cl)cc1Br)NC1CCCC1	none (no result: ELG1 DNA repair)
O=C(Nc1ccc(Cl)cc1)Nc1nnc(CSCc2ccccc2Cl)s1	ELG1 DNA repair 10.3µM
O=C(N/N=C/c1ccccn1)c1cccc([N+](=O)[O-])c1	ELG1 DNA repair inconclusive
CC(C)CC(=O)OCc1cc(=O)n2nc(C3CCCCC3)sc2n1	none (no result: IL2 activator, ELG1 DNA repair)
O=C(/C=C\c1ccccc1OC(=O)c1ccccc1F)c1cc2ccccc2o1	Nrf2 ARE act 11µM, ELG1 DNA repair inconclusive
CSc1nc2sc3c(c2c(=O)n1-c1ccc(F)c(Cl)c1)CCN(C(C)=O)C3	none (no result: BRCA1 expr up, IL2 activator, ELG1 DNA repair)
FC(F)Oc1ccc(-n2cc(-c3ccccc3)[n+]3c2CCCCC3)cc1	ELG1 DNA repair 16.4µM
O=C(NC(=S)N1CCN(C/C=C/c2ccccc2)CC1)c1ccc(Cl)nc1	ELG1 DNA repair 18.3µM
CC(CC(=O)Nc1ccc(Cl)c(S(=O)(=O)N2CCOCC2)c1)c1ccccc1 (stereo unspecified)	ELG1 DNA repair 8.2µM
Cc1cc(CN(C)C(=O)c2cc(COc3ccc4ncccc4c3)on2)on1	ELG1 DNA repair inconclusive
O=C(NCc1ccc(Cl)cc1)C1CCCN(c2ncnc3c2nc2n3CCCCC2)C1 (stereo unspecified)	ELG1 DNA repair 15µM
CCOC(=O)c1ccc(N/C=C/C(=O)c2ccc(OC)cc2)cc1	ELG1 DNA repair inconclusive
CCn1c(SCC(=O)c2c[nH]c3ccccc23)nnc1-c1cccs1	Nrf2 ARE act 11µM
